POLB inh: inhibitors of human DNA polymerase beta | P06746 | Pol beta primer extension/strand displacement, fluorescence kinetic | Potency, µM (top dose mostly 114 µM), inactives show at the top dose activity change, negative = inhibition, most hits filed as inhibitors | 340,000 compounds, 1.3% hits; note: % is set by controls: 0 for no effect and ±100 for the full control effect
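Homogeneous kinetic assay of primer extension and strand displacement by 10 nM Pol beta, preincubated 15 min at room temperature with compound before 50 nM substrate (final) was added. Read at 0 and 10 min; four-parameter Hill fit.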
Pol kappa inh: DNA polymerase kappa (human) inhibition; Q9UBT6; purified Pol kappa, fluorescent DNA synthesis assay, 10 min; Potency, µM (series often up to 107 µM), inactives show at the top dose activity, negative = inhibition, most hits filed as inhibitors; 400,000 compounds, 0.53% hits; AID 588579; note: % is set by controls: 0 for no effect and ±100 for the full control effect
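Kinetic fluorescence screen: compound preincubated 15 min RT with 10 nM enzyme; 50 nM substrate (final) initiates; reads at 0/10 min.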
WRN inhibitor: WRN helicase (human) inhibition; WRN helicase unwinding, fluorescent forked duplex, kinetic; Potency, µM (highest dose often 114 µM), for inactives: at the highest dose activity change, negative = inhibition, most hits filed as inhibitors; 360,000 compounds, 0.46% hits; AID 651768; note: % is set by controls: 0 for no effect and ±100 for the full control effect; nearly all actives have a fitted effect of over 55% in size
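Kinetic fluorescence helicase assay: unwinding of a quenched forked DNA duplex (100 nM final) with 2 mM ATP final raises red fluorescence (525/598 nm). Compounds sat 15 min at room temperature with 20 nM WRN beforehand.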
FEN1 inh: inhibitors of human flap endonuclease 1 | Potency, µM (series often up to 114 µM), for the others: at the highest dose activity change, negative = inhibition, hits mostly inhibitors | 390,000 compounds, 0.35% hits | Recombinant FEN1 flap cleavage, fluorescence, 15 min | AID 588795; note: % is set by controls: 0 for no effect and ±100 for the full control effect; nearly all actives have a fitted effect of over 65% in size
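Reaction started by adding substrate (50 nM final) to 10 nM enzyme after 15 min room-temperature compound preincubation. Reads at 0 and 15 min, with data normalized and fitted to a four-parameter Hill equation.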
POLI inh: DNA polymerase iota (human) inhibition | Q9UNA4 | Pol iota fluorescent replication assay, 10 min | Potency, µM (top dose mostly 115 µM), for inactives: at the top dose activity, negative = inhibition, most hits filed as inhibitors | 390,000 compounds, 1% hits | AID 588590
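Fluorescent replication assay read twice, at 0 min and 10 min after adding 50 nM (final) substrate. Enzyme (10 nM) and compounds were first incubated 15 min at room temperature; enzyme-free buffer wells were negative controls.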
POLH inh: inhibitors of human DNA polymerase eta | Potency, µM (series often up to 114 µM), without a hit: at the top dose activity change, negative = inhibition, hits mostly inhibitors | recombinant Pol eta, fluorescent DNA replication assay | 390,000 compounds, 1.2% hits | AID 588591; note: % is set by controls: 0 for no effect and ±100 for the full control effect
Target sequence (Q9Y253 whole entry, looked up): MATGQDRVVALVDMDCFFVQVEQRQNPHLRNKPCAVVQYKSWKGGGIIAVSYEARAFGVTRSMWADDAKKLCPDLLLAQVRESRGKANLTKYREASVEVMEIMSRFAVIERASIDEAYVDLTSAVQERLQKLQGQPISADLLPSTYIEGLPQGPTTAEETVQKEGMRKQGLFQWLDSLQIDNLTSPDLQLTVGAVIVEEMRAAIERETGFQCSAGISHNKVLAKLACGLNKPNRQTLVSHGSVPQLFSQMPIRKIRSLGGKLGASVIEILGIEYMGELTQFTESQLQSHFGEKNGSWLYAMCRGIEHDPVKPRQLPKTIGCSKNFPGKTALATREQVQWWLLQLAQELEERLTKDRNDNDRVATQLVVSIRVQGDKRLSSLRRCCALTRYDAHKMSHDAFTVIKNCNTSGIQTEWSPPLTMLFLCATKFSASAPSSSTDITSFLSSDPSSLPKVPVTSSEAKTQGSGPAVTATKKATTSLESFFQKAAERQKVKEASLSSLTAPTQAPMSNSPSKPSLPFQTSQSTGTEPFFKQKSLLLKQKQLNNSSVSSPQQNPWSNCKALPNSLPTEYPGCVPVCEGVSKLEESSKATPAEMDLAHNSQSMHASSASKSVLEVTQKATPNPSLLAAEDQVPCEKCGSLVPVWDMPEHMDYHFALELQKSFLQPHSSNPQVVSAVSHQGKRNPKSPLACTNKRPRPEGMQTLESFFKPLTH
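Pol eta (10 nM) was preincubated with compounds for 15 min at room temperature, after which fluorescent replication substrate (50 nM final) was added to start the reaction. Fluorescence was read kinetically at 0 and 10 min.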
The depositor's hits bear a star; u = inconclusive; x = no result given; [ ] = another dose, or the depositor's remark. Most compounds without a hit are left out; they make up all but 2.4% or so of the library. Calls come from the whole dose curve; as a rule, active = well fitted curve in the direction sought with a large enough effect; inconclusive = small, poorly fitted or top-dose-only effect, or another doubt; inactive = no such curve, though single readings can be large; an effect the other way counts as inactive or inconclusive. Potency is the fitted concentration of half-maximal effect.

SMILES	POLB inh	Pol kappa inh	WRN inhibitor	FEN1 inh	POLI inh	POLH inh
Cn1c(N)c(C(=O)COC(=O)c2cc(-c3ccco3)nc3ccccc23)c(=O)n(Cc2ccccc2)c1=O	20µM*	x	x	x	x	x
O=C(NCc1ccco1)c1c(F)c(F)c(F)c(C(=O)NCc2ccco2)c1F	u	u	-33.2%	2.6%	-17.2%	44.7µM*
CC(Sc1ccsc1[N+](=O)[O-])C(=O)NCc1ccco1 (stereo unspecified)	22.4µM*	u	-15.4%	-4.2%	u	39.8µM*
O=C(NNC(=O)c1ccc([N+](=O)[O-])o1)c1ccccc1	36.8%	3.7%	-1.2%	1.1%	-0.1%	-9.0%
O=C(O)c1cn(-c2ccc(F)cc2)c2cc(N3CCNCC3)c(F)cc2c1=O	x	-11.1%	-17.6%	44.7µM*	u	-6.4%
CC(=O)c1ccc(NC(=O)CSc2nccn2Cc2ccco2)cc1	0.4%	-6.1%[60.1 µM]	x	-1.0%	10.9%	17.2%
CCOc1ccc(NC(=O)CSc2nc3c(c(=O)[nH]2)CCCC3)cc1	0.8%	-3.1%	x	10.7%	23.5%	-5.5%
CCNc1ccc(Br)cc(C(=O)/C=C/c2ccc(Cl)cc2)c1=O	28.2µM*	u	-15.2%[11.6 µM]	-3.7%	u	39.8µM*
O=C(COc1ccccc1)Nc1sc2c(c1C(=O)NCc1cccnc1)CCCC2	35.5µM*	-12.9%	-27.9%[57.1 µM]	9.0%	u	u
COc1ccc(CN(Cc2ccco2)c2cnc(S(C)(=O)=O)nc2C(=O)Nc2ccc(F)cc2)cc1	13.6%	-6.4%	x	-7.3%	55.4%	-16.7%
Cc1ccc(C2=NOC(=O)/C2=C\C=C\c2ccccc2)cc1	u	-20.9%	35.5µM*	-11.6%	u	89.1µM*
O=C(NN1C(=O)c2ccc(-c3ccc4c(c3)C(=O)N(NC(=O)c3cccnc3)C4=O)cc2C1=O)c1cccnc1	u	-18.1%	-32.2%	-0.8%	50.1µM*	50.1µM*
O=S(=O)(/N=C(/Sc1ccc(Cl)cc1)c1ccccc1)c1ccccc1	x	-31.4%	x	79.4µM*	-14.8%	x
O=C(/C=C/c1ccco1)OCc1nnc(-c2ccccc2)o1	22.4µM*	-34.3%	-17.7%	1.3%	79.4µM*	23.5%
O=C(c1ccccc1)c1ccc2nc(N3CCN(C(=O)c4ccco4)CC3)c3nncn3c2c1	12.1%	1.9%	-12.3%	-4.5%	79.4µM*	-27.1%
Cc1ccc(NC2=C(NCCO)C(=O)c3ccccc3C2=O)cc1	-11.5%	-18.2%	-13.4%	-10.7%	20µM*	-11.6%
N/C(=N\OC(=O)c1ccc(Cl)cc1Cl)c1ccccn1	-11.6%	-28.0%	-0.1%	-5.7%	-1.4%	-9.9%
C#CCOCCOCCOCCNc1nc(N2CCN(C(=O)CCCCCCCCCCNC(=O)[C@@H](CCSC)n3cc(CCO)nn3)CC2)nc(N2CCN(C(=O)CCCCCCCCCCNC(=O)[C@H](CCCN=C(N)N)n3cc(C[C@@H](C)CC)nn3)CC2)n1	x	-18.8%	50.1µM*	20µM*	u	79.4µM*
Cc1ccc(-c2nc(CS(=O)CC(=O)N3CCN(c4ccc(Cl)cc4)CC3)c(C)o2)cc1 (stereo unspecified)	-21.4%	2.0%[60.1 µM]	x	-1.9%	-14.1%	-15.5%
CCOCCn1c(=O)c2c(nc3n2CCN3c2ccc(C)cc2)n(C)c1=O	x	-12.1%	5.7%	0.0%	9.3%	-19.5%
CC(=O)c1cnc2c(-c3ccc(Cl)cc3)cnn2c1C	10.3%	-15.1%	14.4%	-0.7%	2.0%	2.6%
C[n+]1ccc(/C=C/c2cc[n+](C)c3ccccc23)c2ccccc21	x	u	x	10µM*	u	x
Cc1ccc(NC(=O)CN2C(=O)CSc3ccc(S(=O)(=O)N(C)C)cc32)cc1C	-15.9%	-10.3%	x	-10.0%	8.6%	-4.0%
COc1cc(/C=N/NC(=O)c2ccc(-c3ccccc3)cc2)cc(OC)c1OC	35.5µM*	u	-22.7%[57.1 µM]	8.3%	u	u
COc1ccc(C2C(C(C)=O)=C(C)N=c3s/c(=C/c4ccc5c(c4)OCO5)c(=O)n32)cc1 (stereo unspecified)	11.2µM*	x	x	x	x	x
SMILES	POLB inh	Pol kappa inh	WRN inhibitor	FEN1 inh	POLI inh	POLH inh
FC(F)(F)c1ccccc1-c1nc(Nc2ccncc2)c2ccccc2n1	x	-7.7%[60.1 µM]	x	x	x	x
CCC(C)c1cc([N+](=O)[O-])cc([N+](=O)[O-])c1OC(=O)OC(C)C (stereo unspecified)	x	2.1%[60.1 µM]	x	x	x	x
COc1cc(NC(=O)C2CCCN(S(=O)(=O)c3ccc4c(c3)CCCN4C(C)=O)C2)cc(OC)c1 (stereo unspecified)	3.2%	-15.1%	-25.9%[57.1 µM]	6.3%	-1.7%	-10.4%
COc1cccc(Cn2c(CNC(=O)Cc3cccc(C)c3)nc3cccnc32)c1	0.1%	-13.0%[60.1 µM]	x	-8.4%	-1.0%	-12.1%
CCc1ccc(S(=O)(=O)/N=C2/C=C(Sc3ncn[nH]3)C(=O)c3ccccc32)cc1	-25.4%	-27.7%	20µM*	79.4µM*	1.12µM*	6.31µM*
NC1=NC(=O)C(=Cc2ccccc2)S1	x	-11.9%	-12.0%	-0.1%	-18.1%	-6.8%
N#Cc1ccc(CSc2nnc(NC(=O)c3ccc4ncsc4c3)s2)cc1	16.5%	-6.5%	u	-11.7%	u	31.6µM*
CCCCCC/C(C)=C1/SC(=S)NC1=O	5.6%	-6.8%	-16.0%	-6.8%	u	-17.6%
O=C(Nc1cccc(Cl)c1)c1ccc2c(c1)CCN2S(=O)(=O)c1ccccc1	0.8%	-2.7%	x	6.0%	-13.1%	-4.2%
O=c1c(O)c(-c2ccc(O)c(O)c2)oc2c(OC3OC(CO)C(O)C(O)C3O)c(O)cc(O)c12 (stereo unspecified)	x	3.16µM*	x	x	x	x
COc1ccc(/C=C/C(=O)OCCC(C)C)cc1	x	1.8%[60.1 µM]	x	x	x	x
CC(=O)NCCNC(=O)c1ccc(CSc2ccc(Cl)cc2)cc1	16.8%	-2.8%	5.0%	-2.0%	2.2%	-4.1%
COc1ccccc1C(=O)Nc1ccnn1C1CCN(Cc2cnc(N(C)C)s2)CC1	89.1µM*	1.4%	5.2%	18.1%	17.0%	-9.0%
O=C(O)c1ccc(S(=O)(=O)c2ccc3c(c2)C(=O)N(NC(=O)c2ccc(O)cc2)C3=O)cc1	28.2µM*	-8.7%	-2.8%[57.1 µM]	-0.4%	75.1%	-3.9%
CC(C)N(C(=O)Nc1ccc2nsnc2c1)C(C)C	10µM*	50.1µM*	u	u	1µM*	8.91µM*
COc1cccc(/C=C2\SC(=O)NC2=O)c1OCc1ccc(C(=O)O)cc1	-4.3%	-20.9%	-9.0%	-2.2%	20.9%	-4.1%
Cc1ccc(-c2csc3nc4c5ccccc5c(NCCCN(C)C)nn4c(=O)c23)cc1	10.3%	7.2%	30.2%[57.1 µM]	20µM*	12.0%	-22.2%
